# PubChem BioAssay (EPA / NIEHS)
# Activity calls are given as the source filed them. Rule for the calls: active = hit-call score of the fitted dose curve at least 0.9, where 1 is the maximum; inactive = score below 0.9.
# Assay: APR_HepG2_MitoMass_1hr: Apredica 1-hour HepG2 Assay for Mitochondrial Mass (AID 2282674)
# Conditions: high-content imaging, actives raise or lower the signal
# Experimental: APR_HepG2_1hr is a cell-based, multiplexed-readout assay that uses HepG2, a human liver cell line, with measurements taken at 1 hour after chemical dosing in a 384-well plate.APR_HepG2_MitoMass_1hr is one of 10 assay component(s) measured or calculated from the APR_HepG2_1hr assay. It is designed to make measurements of cell phenotype, a form of morphology reporter, as detected with fluorescence intensity signals by HCS Fluorescent Imaging technology.Data from the assay component APR_HepG2_MitoMass_1hr was analyzed into 1 assay endpoint. This assay endpoint, APR_HepG2_MitoMass_1hr, was analyzed with bidirectional fitting relative to DMSO as the negative control and baseline of activity. Using a type of morphology reporter, gain or loss-of-signal activity can be used to understand changes in the signaling. Furthermore, this assay endpoint can be referred to as a primary readout, because this assay has produced multiple assay endpoints where this one serves a signaling function. To generalize the intended target to other relatable targets, this assay endpoint is annotated to the cell morphology intended target family, where the subfamily is organelle conformation.
# Cells were treated with dimethyl sulfoxide (DMSO) as a solvent control at a final concentration of 0.5% v/v or with compounds in DMSO with a resulting final DMSO concentration of 0.5% v/v. Compound treatment was done at concentrations of 0.39, 0.78, 1.56, 3.12, 6.24, 12.5, 25, 50, 100, and 200 uM in duplicate on each plate. Cells were treated with compounds for 1, 24, or 72 hr. Carbonyl […] m-chloro-phenylhydrazone (CCCP) and taxol were used as positive controls for mitochondrial function and cytoskeletal stability, respectively; DMSO served as the negative control for this experiment. Cells were fixed by the direct addition of 50 uL formaldehyde in Hank's Balanced Salt Solution (HBSS) to a final concentration of 3.7%. After incubation in the fixation medium for 30 min at room temperature (293-298 K), cells were rinsed twice with HBSS and treated with cell permeabilization buffer (16 uL of 0.5% Triton X-100) for 10 min at room temperature (293-298 K) before labeling. For mitochondrial membrane potential and mitochondrial measurements, pre-fixed cells were incubated with 50 uL of MitoTracker Red CMXRos (Invitrogen) at a concentration of 250 nM for 30 min before fixation. In the remaining cases, post-fixed cells were labeled by incubation with a multiplexed mixture of primary antibodies in HBSS for 60 min at room temperature (293-298 K) to detect immunoreactivity of c-Jun (1:500), phospho-histone H3 (1:100), phospho-histone H2A.x (1:200), p53 (1:400), alpha-tubulin (1:200) and Hoechst 33342 (2 ug/mL). Cells were labeled for multiplexed imaging on two separate plates: a) Hoechst 33342, MitoTracker Red, phospho-histone H3, and alpha-tubulin, and b) Hoechst 33342, phospho-histone H2A.x, and c-Jun. A final rinse with HBSS (50 uL) was performed before analysis. The primary and secondary antibodies for the proteins were phospho-histone H3 (rabbit anti-phospho-histone H3 and FITC-donkey anti-rabbit IgG), phospho-histone H2A.x (mouse anti-phospho-histone H2A.x and FITC-donkey anti-mouse IgG), c-Jun (rabbit anti-phospho-c-Jun and Cy3-donkey anti-rabbit IgG), p53 (sheep anti-p53 and Cy5-donkey anti-sheep IgG), alpha-tubulin (mouse anti-alpha-tubulin and Cy5-donkey anti-mouse IgG). These antibodies are available as the CellCiphr HepG2 assay kit (Millipore).Digital images of each well were captured using a Cellomics ArrayScan VTI (Thermo Scientific Cellomics) (0.8 NA objective, 0.63x optical coupler, and XF-93 filter set) at 20x magnification. The images were acquired using the autofocus feature of the ArrayScan instrument, which entails the following steps. First, the camera focuses on channel 1 (Hoechst 33342), where nuclei are identified. Second, a Z offset of 1 um is used for capturing mitochondria (MitoTracker Red). Third, a Z offset of -2 um is used for capturing the cytoskeleton (tubulin). […]
row,Structure (SMILES),outcome
1,CC1(C)CON(Cc2ccccc2Cl)C1=O,inactive
2,CN/C(=N\[N+](=O)[O-])NCc1cnc(Cl)s1,inactive
3,COP(=O)(OC)O/C(C)=C/C(=O)N(C)C,inactive
4,Cc1c(COC(=O)[C@@H]2[C@H](/C=C(\Cl)C(F)(F)F)C2(C)C)cccc1-c1ccccc1,inactive
5,Nc1c(Cl)c(Cl)nc(C(=O)O)c1Cl,inactive
6,Nc1cnn(-c2ccccc2)c(=O)c1Cl,inactive
7,COc1ccc(-c2ccccc2)cc1NNC(=O)OC(C)C,inactive
8,CS(=O)(=O)c1cc(C(F)(F)F)ccc1C(=O)c1cnoc1C1CC1,inactive
9,CSC(=O)c1c(C(F)F)nc(C(F)(F)F)c(C(=O)SC)c1CC(C)C,inactive
10,CC1(C)C(C=C(Cl)Cl)C1C(=O)OC(C#N)c1cccc(Oc2ccccc2)c1 (stereo not given),inactive
11,COCC(=O)N(c1c(C)cccc1C)C(C)C(=O)OC (stereo not given),inactive
12,Cc1ccc(N=CN(C)C=Nc2ccc(C)cc2C)c(C)c1,inactive
13,O=P(O)(O)CCCl,inactive
14,O=c1n(Cl)c(=O)n(Cl)c(=O)n1Cl,inactive
15,CNC(=O)N(C)c1nnc(C(C)(C)C)s1,inactive
16,CC(C)NC(=O)N1CC(=O)N(c2cc(Cl)cc(Cl)c2)C1=O,inactive
17,COC(=O)NC(=S)Nc1ccccc1NC(=S)NC(=O)OC,inactive
18,COC(=O)NS(=O)(=O)c1ccc(N)cc1,inactive
19,Nc1c(Cl)c(F)nc(OCC(=O)O)c1Cl,inactive
20,N#Cc1c[nH]cc1-c1cccc2c1OC(F)(F)O2,inactive

row,Structure (SMILES),outcome
1,COCc1cnc(C2=NC(C)(C(C)C)C(=O)N2)c(C(=O)O)c1 (stereo not given),inactive
2,N#CN=C1SCCN1Cc1ccc(Cl)nc1,inactive
3,Cc1cc(C)nc(Nc2ccccc2)n1,inactive
4,Clc1cccc(C(Cl)(Cl)Cl)n1,inactive
5,C=C(C)CN(CC)c1c([N+](=O)[O-])cc(C(F)(F)F)cc1[N+](=O)[O-],inactive
6,CC(C)Oc1cccc(NC(=O)c2ccccc2C(F)(F)F)c1,inactive
7,CC(C)=CC1C(C(=O)OCc2coc(Cc3ccccc3)c2)C1(C)C (stereo not given),inactive
8,CCOP(=S)(OCC)Oc1nc(Cl)n(C(C)C)n1,inactive
9,Cc1nc(N(C)C)nc(OC(=O)N(C)C)c1C,inactive
10,CCCC(=NOCC)C1=C(O)CC(CC(C)SCC)CC1=O (stereo not given),inactive
11,CO/N=C(/C1=NOCCO1)c1ccccc1Oc1ncnc(Oc2ccccc2Cl)c1F,inactive
12,CCCN(CC)CC1COC2(CCC(C(C)(C)C)CC2)O1 (stereo not given),inactive
13,CC(C)Nc1nc(Cl)nc(NC(C)C)n1,inactive
14,CN=C=S,inactive
15,CCC(C)n1c(=O)[nH]c(C)c(Br)c1=O (stereo not given),inactive
16,COC(=O)N(C(=O)N1CO[C@@]2(C(=O)OC)Cc3cc(Cl)ccc3C2=N1)c1ccc(OC(F)(F)F)cc1,inactive
17,CCN(CC)C(=O)C(C)Oc1cccc2ccccc12 (stereo not given),inactive
18,CCNP(=S)(OC)O/C(C)=C/C(=O)OC(C)C (stereo not given),inactive
19,Cc1cnc(C2=NC(C)(C(C)C)C(=O)N2)c(C(=O)O)c1 (stereo not given),inactive
20,CC1(C)C(C(=O)OC(C#N)c2cccc(Oc3ccccc3)c2)C1(C)C (stereo not given),inactive
